# Measurements from publication PMC11006913.
# Residue numbers refer to the chain shown, from its start.
# Key:
# Experiment in all cases: PBM; 200 nM protein, PBS
# Settings in all cases: dsDNA, one strand shown
# SHOX [1] = target: SHOX (Homo sapiens, UniProt O15266 103-189)
# VENTX [2] = target: T1, VENTX (Homo sapiens, UniProt O95231 78-163, R121Q)
# T1 sequence: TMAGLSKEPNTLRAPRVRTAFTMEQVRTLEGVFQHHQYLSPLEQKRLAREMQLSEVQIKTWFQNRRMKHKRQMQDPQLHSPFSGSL
# HOXB9 [3] = target: HOXB9 (Homo sapiens, UniProt P17482 171-250, T197M)
# VENTX [4] = target: T2, VENTX (Homo sapiens, UniProt O95231 78-163)
# T2 sequence: T1 sequence with Q44R
# VENTX [5] = target: T3, VENTX (Homo sapiens, UniProt O95231 78-163, Y115F)
# T3 sequence: T1 sequence with Y38F, Q44R
# HOXB9 [6] = target: HOXB9 (Homo sapiens, UniProt P17482 171-250)
# SHOX [7] = target: SHOX (Homo sapiens, UniProt O15266 103-189, R173C)
# PROP1 [8] = target: PROP1 (Homo sapiens, UniProt O75360 56-141)
# PROP1 [9] = target: PROP1 (Homo sapiens, UniProt O75360 56-141, R99H)
# HOXB9 [10] = target: HOXB9 (Homo sapiens, UniProt P17482 171-250, R186Q)
# PROP1 [11] = target: PROP1 (Homo sapiens, UniProt O75360 56-141, F88S)
# HOXA7 [12] = target: HOXA7 (Homo sapiens, UniProt P31268 116-202)
# HOXA2 [13] = target: HOXA2 (Homo sapiens, UniProt O43364 129-215, R185T)
# ALX3 [14] = target: ALX3 (Homo sapiens, UniProt O95076 139-225, N203Q)
# HOXD13 [15] = target: HOXD13 (Homo sapiens, UniProt P35453 263-343, T313R)
# HOXA2 [16] = target: HOXA2 (Homo sapiens, UniProt O43364 129-215, R185K)
# HOXD13 [17] = target: HOXD13 (Homo sapiens, UniProt P35453 263-343)
# ALX3 [18] = target: ALX3 (Homo sapiens, UniProt O95076 139-225)
# VAX1 [19] = target: VAX1 (Homo sapiens, UniProt Q5SQQ9 86-172)
# ALX3 [20] = target: ALX3 (Homo sapiens, UniProt O95076 139-225, L168Q)
# HOXD13 [21] = target: HOXD13 (Homo sapiens, UniProt P35453 263-343, T313A)
# ALX3 [22] = target: ALX3 (Homo sapiens, UniProt O95076 139-225, L168V)
# VAX1 [23] = target: VAX1 (Homo sapiens, UniProt Q5SQQ9 86-172, T142I)
# HOXA2 [24] = target: HOXA2 (Homo sapiens, UniProt O43364 129-215, Y150S)
# HOXA7 [25] = target: HOXA7 (Homo sapiens, UniProt P31268 116-202, W177C)
# ALX3 [26] = target: ALX3 (Homo sapiens, UniProt O95076 139-225, N203S)
# HOXA2 [27] = target: HOXA2 (Homo sapiens, UniProt O43364 129-215)
# VAX1 [28] = target: VAX1 (Homo sapiens, UniProt Q5SQQ9 86-172, K157R)
# HOXC9 [29] = target: HOXC9 (Homo sapiens, UniProt P31274 178-260, K195R)
# HOXC9 [30] = target: HOXC9 (Homo sapiens, UniProt P31274 178-260)
# HOXC9 [31] = target: HOXC9 (Homo sapiens, UniProt P31274 178-260, R193K)
# HOXC9 [32] = target: HOXC9 (Homo sapiens, UniProt P31274 178-260, R222W)
# ALX4 [33] = target: ALX4 (Homo sapiens, UniProt Q9H161 200-286)
# ALX4 [34] = target: ALX4 (Homo sapiens, UniProt Q9H161 200-286, Q225E)
# SIX6 [35] = target: T4, SIX6 (Homo sapiens, UniProt O95475 114-200, L167I)
# T4 sequence: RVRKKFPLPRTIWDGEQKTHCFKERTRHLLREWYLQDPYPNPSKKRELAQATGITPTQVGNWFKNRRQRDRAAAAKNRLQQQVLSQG
# SIX6 [36] = target: T5, SIX6 (Homo sapiens, UniProt O95475 114-200, L143V)
# T5 sequence: T4 sequence with L30V, I54L
# SIX6 [37] = target: T6, SIX6 (Homo sapiens, UniProt O95475 114-200, H141N)
# T6 sequence: T4 sequence with H28N, I54L
# SIX6 [38] = target: T7, SIX6 (Homo sapiens, UniProt O95475 114-200, T165P)
# T7 sequence: T4 sequence with T52P, I54L
# SIX6 [39] = target: T8, SIX6 (Homo sapiens, UniProt O95475 114-200, L167M)
# T8 sequence: T4 sequence with I54M
# SIX6 [40] = target: T9, SIX6 (Homo sapiens, UniProt O95475 114-200, L143M)
# T9 sequence: T4 sequence with L30M, I54L
# SIX6 [41] = target: T10, SIX6 (Homo sapiens, UniProt O95475 114-200, L143I)
# T10 sequence: T4 sequence with L30I, I54L
# SIX6 [42] = target: T11, SIX6 (Homo sapiens, UniProt O95475 114-200, T165G)
# T11 sequence: T4 sequence with T52G, I54L
# SIX6 [43] = target: T12, SIX6 (Homo sapiens, UniProt O95475 114-200, T139Q)
# T12 sequence: T4 sequence with T26Q, I54L
# SIX6 [44] = target: T13, SIX6 (Homo sapiens, UniProt O95475 114-200, T165A)
# T13 sequence: T4 sequence with T52A, I54L
# SIX6 [45] = target: T14, SIX6 (Homo sapiens, UniProt O95475 114-200, L167V)
# T14 sequence: T4 sequence with I54V
# SIX6 [46] = target: T15, SIX6 (Homo sapiens, UniProt O95475 114-200)
# T15 sequence: T4 sequence with I54L
# SIX6 [47] = target: T16, SIX6 (Homo sapiens, UniProt O95475 114-200, T165I)
# T16 sequence: T4 sequence with T52I, I54L
# SHOX (Homo sapiens, UniProt O15266 103-189), sequence (O15266 103-189): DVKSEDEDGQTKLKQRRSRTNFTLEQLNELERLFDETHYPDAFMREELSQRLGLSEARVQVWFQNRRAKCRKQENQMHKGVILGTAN
# SHOX (Homo sapiens, UniProt O15266 103-189, R173C), sequence (O15266 103-189 R173C): as the sequence (O15266 103-189) above, with R71C counted along it
# HOXB9 (Homo sapiens, UniProt P17482 171-250, R186Q), sequence (P17482 171-250 R186Q): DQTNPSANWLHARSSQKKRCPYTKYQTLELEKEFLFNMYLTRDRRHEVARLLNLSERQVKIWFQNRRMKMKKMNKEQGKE
# HOXB9 (Homo sapiens, UniProt P17482 171-250, T197M), sequence (P17482 171-250 T197M): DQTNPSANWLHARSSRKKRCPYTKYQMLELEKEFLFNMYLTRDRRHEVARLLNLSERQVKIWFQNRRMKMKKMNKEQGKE
# HOXB9 (Homo sapiens, UniProt P17482 171-250), sequence (P17482 171-250): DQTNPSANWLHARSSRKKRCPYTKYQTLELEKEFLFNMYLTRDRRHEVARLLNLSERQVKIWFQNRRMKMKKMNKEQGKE
# ALX3 (Homo sapiens, UniProt O95076 139-225), sequence (O95076 139-225): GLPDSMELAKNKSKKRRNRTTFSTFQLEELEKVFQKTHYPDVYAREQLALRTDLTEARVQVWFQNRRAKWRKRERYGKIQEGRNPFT
# ALX3 (Homo sapiens, UniProt O95076 139-225, N203Q), sequence (O95076 139-225 N203Q): as the sequence (O95076 139-225) above, with N65Q counted along it
# VAX1 (Homo sapiens, UniProt Q5SQQ9 86-172, K157R), sequence (Q5SQQ9 86-172 K157R): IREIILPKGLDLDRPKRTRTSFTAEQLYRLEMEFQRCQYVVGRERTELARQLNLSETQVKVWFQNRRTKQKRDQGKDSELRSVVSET
# PROP1 (Homo sapiens, UniProt O75360 56-141, F88S), sequence (O75360 56-141 F88S): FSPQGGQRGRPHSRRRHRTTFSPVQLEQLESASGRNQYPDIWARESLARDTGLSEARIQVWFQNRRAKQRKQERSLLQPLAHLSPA
# PROP1 (Homo sapiens, UniProt O75360 56-141), sequence (O75360 56-141): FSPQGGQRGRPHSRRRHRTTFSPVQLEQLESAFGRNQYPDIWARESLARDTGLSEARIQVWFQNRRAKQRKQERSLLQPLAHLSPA
# ALX3 (Homo sapiens, UniProt O95076 139-225, L168V), sequence (O95076 139-225 L168V): as the sequence (O95076 139-225) above, with L30V counted along it
# VAX1 (Homo sapiens, UniProt Q5SQQ9 86-172, T142I), sequence (Q5SQQ9 86-172 T142I): as the sequence (Q5SQQ9 86-172 K157R) above, with T57I, R72K counted along it
# HOXA7 (Homo sapiens, UniProt P31268 116-202), sequence (P31268 116-202): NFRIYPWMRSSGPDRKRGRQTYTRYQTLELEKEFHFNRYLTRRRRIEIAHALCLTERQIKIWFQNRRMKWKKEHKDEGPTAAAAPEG
# VAX1 (Homo sapiens, UniProt Q5SQQ9 86-172), sequence (Q5SQQ9 86-172): as the sequence (Q5SQQ9 86-172 K157R) above, with R72K counted along it
# HOXD13 (Homo sapiens, UniProt P35453 263-343, T313A), sequence (P35453 263-343 T313A): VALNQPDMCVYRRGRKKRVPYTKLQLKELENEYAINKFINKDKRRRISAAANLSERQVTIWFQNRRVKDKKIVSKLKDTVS
# HOXC9 (Homo sapiens, UniProt P31274 178-260, K195R), sequence (P31274 178-260 K195R): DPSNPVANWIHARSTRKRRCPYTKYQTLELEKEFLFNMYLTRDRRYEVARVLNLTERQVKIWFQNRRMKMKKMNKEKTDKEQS
# ALX3 (Homo sapiens, UniProt O95076 139-225, N203S), sequence (O95076 139-225 N203S): as the sequence (O95076 139-225) above, with N65S counted along it
# HOXD13 (Homo sapiens, UniProt P35453 263-343, T313R), sequence (P35453 263-343 T313R): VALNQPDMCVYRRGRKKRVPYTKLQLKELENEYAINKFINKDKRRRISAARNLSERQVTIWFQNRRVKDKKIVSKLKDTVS
# HOXA2 (Homo sapiens, UniProt O43364 129-215, R185K), sequence (O43364 129-215 R185K): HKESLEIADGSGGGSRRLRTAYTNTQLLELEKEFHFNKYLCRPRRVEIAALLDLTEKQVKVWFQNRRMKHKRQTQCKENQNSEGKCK
# HOXA7 (Homo sapiens, UniProt P31268 116-202, W177C), sequence (P31268 116-202 W177C): as the sequence (P31268 116-202) above, with W62C counted along it
# HOXC9 (Homo sapiens, UniProt P31274 178-260), sequence (P31274 178-260): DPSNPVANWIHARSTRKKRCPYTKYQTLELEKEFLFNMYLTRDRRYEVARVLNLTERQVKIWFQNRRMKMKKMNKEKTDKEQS
# ALX4 (Homo sapiens, UniProt Q9H161 200-286), sequence (Q9H161 200-286): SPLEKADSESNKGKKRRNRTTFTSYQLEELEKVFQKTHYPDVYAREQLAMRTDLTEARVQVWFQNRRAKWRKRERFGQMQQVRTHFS
# HOXC9 (Homo sapiens, UniProt P31274 178-260, R193K), sequence (P31274 178-260 R193K): as the sequence (P31274 178-260) above, with R16K counted along it
# HOXA2 (Homo sapiens, UniProt O43364 129-215, R185T), sequence (O43364 129-215 R185T): as the sequence (O43364 129-215 R185K) above, with K57T counted along it
# HOXC9 (Homo sapiens, UniProt P31274 178-260, R222W), sequence (P31274 178-260 R222W): as the sequence (P31274 178-260) above, with R45W counted along it
# ALX4 (Homo sapiens, UniProt Q9H161 200-286, Q225E), sequence (Q9H161 200-286 Q225E): as the sequence (Q9H161 200-286) above, with Q26E counted along it
# HOXD13 (Homo sapiens, UniProt P35453 263-343), sequence (P35453 263-343): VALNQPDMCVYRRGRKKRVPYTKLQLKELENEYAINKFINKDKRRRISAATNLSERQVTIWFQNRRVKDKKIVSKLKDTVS
# PROP1 (Homo sapiens, UniProt O75360 56-141, R99H), sequence (O75360 56-141 R99H): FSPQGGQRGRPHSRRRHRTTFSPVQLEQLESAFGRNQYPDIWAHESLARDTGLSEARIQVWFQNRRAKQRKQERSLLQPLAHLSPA
# HOXA2 (Homo sapiens, UniProt O43364 129-215), sequence (O43364 129-215): as the sequence (O43364 129-215 R185K) above, with K57R counted along it
# ALX3 (Homo sapiens, UniProt O95076 139-225, L168Q), sequence (O95076 139-225 L168Q): as the sequence (O95076 139-225) above, with L30Q counted along it
# HOXA2 (Homo sapiens, UniProt O43364 129-215, Y150S), sequence (O43364 129-215 Y150S): as the sequence (O43364 129-215 R185K) above, with Y22S, K57R counted along it
sequence,measurement,setting,value
CCGCATCC,binding signal,SHOX [1],"7.26 upbm affinity estimate (log intensity, higher = more binding, comparable within an allelic series)"
same,binding signal,VENTX [2],"8.27 upbm affinity estimate (log intensity, higher = more binding, comparable within an allelic series)"
same,binding signal,HOXB9 [3],"8.5 upbm affinity estimate (log intensity, higher = more binding, comparable within an allelic series)"
same,binding signal,VENTX [4],"8.44 upbm affinity estimate (log intensity, higher = more binding, comparable within an allelic series)"
same,binding signal,VENTX [5],"8.27 upbm affinity estimate (log intensity, higher = more binding, comparable within an allelic series)"
same,binding signal,HOXB9 [6],"8.49 upbm affinity estimate (log intensity, higher = more binding, comparable within an allelic series)"
same,binding signal,SHOX [7],"7.23 upbm affinity estimate (log intensity, higher = more binding, comparable within an allelic series)"
same,binding signal,PROP1 [8],"6.85 upbm affinity estimate (log intensity, higher = more binding, comparable within an allelic series)"
same,binding signal,PROP1 [9],"6.89 upbm affinity estimate (log intensity, higher = more binding, comparable within an allelic series)"
same,binding signal,HOXB9 [10],"8.51 upbm affinity estimate (log intensity, higher = more binding, comparable within an allelic series)"
same,binding signal,PROP1 [11],"6.67 upbm affinity estimate (log intensity, higher = more binding, comparable within an allelic series)"
ATCTATTG,binding signal,SHOX [1],"8.32 upbm affinity estimate (log intensity, higher = more binding, comparable within an allelic series)"
CCCACGGC,binding signal,SHOX [1],"6.91 upbm affinity estimate (log intensity, higher = more binding, comparable within an allelic series)"
same,binding signal,VENTX [2],"7.88 upbm affinity estimate (log intensity, higher = more binding, comparable within an allelic series)"
same,binding signal,HOXB9 [3],"8.38 upbm affinity estimate (log intensity, higher = more binding, comparable within an allelic series)"
same,binding signal,VENTX [4],"7.71 upbm affinity estimate (log intensity, higher = more binding, comparable within an allelic series)"
same,binding signal,HOXA7 [12],"8.48 upbm affinity estimate (log intensity, higher = more binding, comparable within an allelic series)"
same,binding signal,VENTX [5],"7.87 upbm affinity estimate (log intensity, higher = more binding, comparable within an allelic series)"
same,binding signal,HOXA2 [13],"7.17 upbm affinity estimate (log intensity, higher = more binding, comparable within an allelic series)"
same,binding signal,HOXB9 [6],"8.1 upbm affinity estimate (log intensity, higher = more binding, comparable within an allelic series)"
same,binding signal,ALX3 [14],"7.69 upbm affinity estimate (log intensity, higher = more binding, comparable within an allelic series)"
same,binding signal,HOXD13 [15],"9.39 upbm affinity estimate (log intensity, higher = more binding, comparable within an allelic series)"
same,binding signal,SHOX [7],"7.08 upbm affinity estimate (log intensity, higher = more binding, comparable within an allelic series)"
same,binding signal,HOXA2 [16],"10 upbm affinity estimate (log intensity, higher = more binding, comparable within an allelic series)"
same,binding signal,HOXD13 [17],"9.4 upbm affinity estimate (log intensity, higher = more binding, comparable within an allelic series)"
same,binding signal,ALX3 [18],"7.64 upbm affinity estimate (log intensity, higher = more binding, comparable within an allelic series)"
same,binding signal,VAX1 [19],"6.92 upbm affinity estimate (log intensity, higher = more binding, comparable within an allelic series)"
same,binding signal,ALX3 [20],"7.79 upbm affinity estimate (log intensity, higher = more binding, comparable within an allelic series)"
same,binding signal,HOXD13 [21],"9.58 upbm affinity estimate (log intensity, higher = more binding, comparable within an allelic series)"
same,binding signal,HOXB9 [10],"8.18 upbm affinity estimate (log intensity, higher = more binding, comparable within an allelic series)"
same,binding signal,ALX3 [22],"7.77 upbm affinity estimate (log intensity, higher = more binding, comparable within an allelic series)"
same,binding signal,VAX1 [23],"6.93 upbm affinity estimate (log intensity, higher = more binding, comparable within an allelic series)"
same,binding signal,HOXA2 [24],"10.4 upbm affinity estimate (log intensity, higher = more binding, comparable within an allelic series)"
same,binding signal,HOXA7 [25],"8.45 upbm affinity estimate (log intensity, higher = more binding, comparable within an allelic series)"
same,binding signal,ALX3 [26],"7.71 upbm affinity estimate (log intensity, higher = more binding, comparable within an allelic series)"
same,binding signal,HOXA2 [27],"7.04 upbm affinity estimate (log intensity, higher = more binding, comparable within an allelic series)"
same,binding signal,VAX1 [28],"6.78 upbm affinity estimate (log intensity, higher = more binding, comparable within an allelic series)"
CCCCCGGG,binding signal,SHOX [1],"6.93 upbm affinity estimate (log intensity, higher = more binding, comparable within an allelic series)"
same,binding signal,HOXC9 [29],"9.28 upbm affinity estimate (log intensity, higher = more binding, comparable within an allelic series)"
same,binding signal,HOXC9 [30],"9.39 upbm affinity estimate (log intensity, higher = more binding, comparable within an allelic series)"
same,binding signal,SHOX [7],"6.97 upbm affinity estimate (log intensity, higher = more binding, comparable within an allelic series)"
same,binding signal,HOXC9 [31],"9.25 upbm affinity estimate (log intensity, higher = more binding, comparable within an allelic series)"
same,binding signal,HOXC9 [32],"9.53 upbm affinity estimate (log intensity, higher = more binding, comparable within an allelic series)"
GCGCCCCC,binding signal,SHOX [1],"7.04 upbm affinity estimate (log intensity, higher = more binding, comparable within an allelic series)"
same,binding signal,VENTX [2],"8.12 upbm affinity estimate (log intensity, higher = more binding, comparable within an allelic series)"
same,binding signal,VENTX [4],"8.12 upbm affinity estimate (log intensity, higher = more binding, comparable within an allelic series)"
same,binding signal,ALX4 [33],"8.12 upbm affinity estimate (log intensity, higher = more binding, comparable within an allelic series)"
same,binding signal,VENTX [5],"8.06 upbm affinity estimate (log intensity, higher = more binding, comparable within an allelic series)"
same,binding signal,ALX4 [34],"8.14 upbm affinity estimate (log intensity, higher = more binding, comparable within an allelic series)"
same,binding signal,SHOX [7],"7.07 upbm affinity estimate (log intensity, higher = more binding, comparable within an allelic series)"
CCGGCCAC,binding signal,SHOX [1],"7.3 upbm affinity estimate (log intensity, higher = more binding, comparable within an allelic series)"
same,binding signal,SIX6 [35],"8.84 upbm affinity estimate (log intensity, higher = more binding, comparable within an allelic series)"
same,binding signal,SIX6 [36],"8.77 upbm affinity estimate (log intensity, higher = more binding, comparable within an allelic series)"
same,binding signal,SIX6 [37],"8.85 upbm affinity estimate (log intensity, higher = more binding, comparable within an allelic series)"
same,binding signal,SIX6 [38],"8.87 upbm affinity estimate (log intensity, higher = more binding, comparable within an allelic series)"
same,binding signal,SIX6 [39],"8.86 upbm affinity estimate (log intensity, higher = more binding, comparable within an allelic series)"
same,binding signal,SIX6 [40],"8.73 upbm affinity estimate (log intensity, higher = more binding, comparable within an allelic series)"
same,binding signal,SIX6 [41],"8.81 upbm affinity estimate (log intensity, higher = more binding, comparable within an allelic series)"
same,binding signal,SIX6 [42],"8.89 upbm affinity estimate (log intensity, higher = more binding, comparable within an allelic series)"
same,binding signal,SIX6 [43],"8.81 upbm affinity estimate (log intensity, higher = more binding, comparable within an allelic series)"
same,binding signal,SIX6 [44],"8.81 upbm affinity estimate (log intensity, higher = more binding, comparable within an allelic series)"
same,binding signal,SHOX [7],"7.14 upbm affinity estimate (log intensity, higher = more binding, comparable within an allelic series)"
same,binding signal,SIX6 [45],"8.82 upbm affinity estimate (log intensity, higher = more binding, comparable within an allelic series)"
same,binding signal,SIX6 [46],"8.74 upbm affinity estimate (log intensity, higher = more binding, comparable within an allelic series)"
same,binding signal,SIX6 [47],"8.83 upbm affinity estimate (log intensity, higher = more binding, comparable within an allelic series)"
